Data as given in the supplement of paper PMC7366291.
Structures can show the parent of a compound that is named as a salt. ± gives the standard deviation or the standard deviation of the averaged measurements.

Experiments:
Conditions in all cases: 25 µM; exposure: 24-48 hpf
[1] = system: Danio rerio Tg(wt1b:EGFP) embryo, pronephros; assay: glomerular separation, fold change vs DMSO control; higher = glomeruli further apart (abnormal)
Procedure, shortened: (§1)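 Dechorionated Tg(wt1b:EGFP) zebrafish embryos were treated with 25 μM compound in 0.5% DMSO, in HEPES-buffered E3 with 0.003% PTU, from 24 to 48 hpf at 28.5°C. On maximum projections of dorsal pronephros images, 16 hand-placed reference points in Fiji gave distances and angles, and values more than 2 SD from the feature mean were left out. Results are fold changes over the mean of same-day DMSO-treated embryos.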

[2] = system: Danio rerio Tg(wt1b:EGFP) embryo, pronephros; assay: glomerular width (mean of left and right), fold change vs DMSO control; higher = wider glomerulus
Procedure, shortened: as §1

[3] = system: Danio rerio Tg(wt1b:EGFP) embryo, pronephros; assay: fraction of imaged embryos annotated as normal kidney; higher = less nephrotoxic; extreme values may be limits of the assay
Procedure, shortened: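 The read-out is the proportion of embryos in each treatment manually annotated as normal-kidney. Exposure ran from 24 to 48 hpf at 28.5°C in 12-well plates, using dechorionated Tg(wt1b:EGFP) zebrafish embryos in 5 mM HEPES-buffered E3 with 0.003% PTU, 0.5% DMSO and 25 μM compound. For imaging, larvae were anaesthetised with tricaine, positioned dorsally in agarose-filled 96-well plates and captured by widefield fluorescence (470 nm, 10 z-slices), with scoring done on maximum projections.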

[4] = system: Danio rerio Tg(wt1b:EGFP) embryo, pronephros; assay: pronephric angle neck segment to proximal convoluted tubule (mean of left and right), fold change vs DMSO control; higher = larger pronephric angle
Procedure, shortened: as §1

CN[C@@H]1[C@H](O[C@H]2[C@H](O[C@H]3[C@H](O)[C@@H](O)[C@H](N=C(N)N)[C@@H](O)[C@@H]3N=C(N)N)O[C@@H](C)[C@]2(O)C=O)O[C@@H](CO)[C@H](O)[C@H]1O [Streptomycin sulfate]
glomerular separation [1]: 0.691 ± 0.22
glomerular width [2]: 1.08 ± 0.098
fraction of imaged embryos annotated as normal kidney [3]: 0.917
pronephric angle neck segment [4]: 0.959 ± 0.043

CC(=O)Oc1ccc(C(c2ccc(OC(C)=O)cc2)c2ccccn2)cc1 [Bisacodyl]
glomerular separation [1]: 0.927 ± 0.28
glomerular width [2]: 0.957 ± 0.038
fraction of imaged embryos annotated as normal kidney [3]: 0.917
pronephric angle neck segment [4]: 1.01 ± 0.016

Cc1nc(=O)c2cc(CN(C)c3ccc(C(=O)N[C@@H](CCC(=O)O)C(=O)O)s3)ccc2[nH]1 [Raltitrexed]
glomerular separation [1]: 0.711 ± 0.3
glomerular width [2]: 1.08 ± 0.017
fraction of imaged embryos annotated as normal kidney [3]: 0.917
pronephric angle neck segment [4]: 0.9802 ± 0.0082

Cc1ncc(CO)c(CO)c1O [Pyridoxine hydrochloride]
glomerular separation [1]: 0.838 ± 0.25
glomerular width [2]: 1.04 ± 0.019
fraction of imaged embryos annotated as normal kidney [3]: 1
pronephric angle neck segment [4]: 1.06 ± 0.061

CN1C(C(=O)Nc2ccccn2)=C(O)c2ccccc2S1(=O)=O [Piroxicam]
glomerular separation [1]: 6.43 ± 2.4
glomerular width [2]: 0.525 ± 0.012
fraction of imaged embryos annotated as normal kidney [3]: 0
pronephric angle neck segment [4]: 1.78 ± 0.095

CCN(CC)CCc1nc(-c2ccccc2)no1 [Oxalamine citrate salt]
glomerular separation [1]: 0.929 ± 0.43
glomerular width [2]: 0.933 ± 0.016
fraction of imaged embryos annotated as normal kidney [3]: 0.917
pronephric angle neck segment [4]: 0.893 ± 0.035

C[C@]12CCC(=O)C=C1CC[C@@H]1[C@@H]2C(=O)C[C@@]2(C)[C@H]1CC[C@]2(O)C(=O)CO [Cortisone]
glomerular separation [1]: 1.08 ± 0.37
glomerular width [2]: 1.13 ± 0.017
fraction of imaged embryos annotated as normal kidney [3]: 0.917
pronephric angle neck segment [4]: 1.031 ± 0.0011

CCCCNc1ccc(C(=O)OCCOCCOCCOCCOCCOCCOCCOCCOCCOC)cc1 [Benzonatate]
glomerular separation [1]: 1.12 ± 0.54
glomerular width [2]: 0.897 ± 0.012
fraction of imaged embryos annotated as normal kidney [3]: 0.7
pronephric angle neck segment [4]: 1.09 ± 0.039

C=C1c2cccc(O)c2C(=O)C2=C(O)[C@]3(O)C(=O)C(C(N)=O)=C(O)[C@@H](N(C)C)[C@@H]3[C@@H](O)[C@H]12 [Methacycline hydrochloride]
glomerular separation [1]: 0.724 ± 0.4
glomerular width [2]: 1.11 ± 0.0095
fraction of imaged embryos annotated as normal kidney [3]: 0.818
pronephric angle neck segment [4]: 0.984 ± 0.018

NC(=O)N1c2ccccc2C=Cc2ccccc21 [Carbamazepine]
glomerular separation [1]: 0.842 ± 0.19
glomerular width [2]: 0.99 ± 0.04
fraction of imaged embryos annotated as normal kidney [3]: 0.667
pronephric angle neck segment [4]: 0.955 ± 0.025

CC[C@]12CCCN3CCc4c(n(c5ccccc45)C(=O)C1)[C@@H]32 [Eburnamonine (-)]
glomerular separation [1]: 1.19 ± 0.41
glomerular width [2]: 0.922 ± 0.059
fraction of imaged embryos annotated as normal kidney [3]: 1
pronephric angle neck segment [4]: 1.03 ± 0.017

CCCCC[C@H](O)/C=C/[C@@H]1[C@@H](C/C=C\CCCC(=O)O)[C@@H](O)C[C@H]1O [Dinoprost trometamol]
glomerular separation [1]: 0.881 ± 0.18
glomerular width [2]: 1.01 ± 0.064
fraction of imaged embryos annotated as normal kidney [3]: 0.833
pronephric angle neck segment [4]: 0.975 ± 0.043

CCC1=C(C)CN(C(=O)NCCc2ccc(S(=O)(=O)NC(=O)N[C@H]3CC[C@H](C)CC3)cc2)C1=O [Glimepiride]
glomerular separation [1]: 0.872 ± 0.29
glomerular width [2]: 1.02 ± 0.06
fraction of imaged embryos annotated as normal kidney [3]: 0.917
pronephric angle neck segment [4]: 1 ± 0.03

CCN(CC)CCNc1ccc(CO)c2sc3ccccc3c(=O)c12 [Hycanthone]
glomerular separation [1]: 1.12 ± 0.27
glomerular width [2]: 0.968 ± 0.052
fraction of imaged embryos annotated as normal kidney [3]: 0.833
pronephric angle neck segment [4]: 0.977 ± 0.059

CC(C)(C)NC[C@H](O)COc1ccccc1C1CCCC1 [Penbutolol sulfate]
glomerular separation [1]: 0.661 ± 0.15
glomerular width [2]: 0.988 ± 0.02
fraction of imaged embryos annotated as normal kidney [3]: 0.917
pronephric angle neck segment [4]: 1.02 ± 0.02

COc1cc(OC)c(C(=O)CCCN2CCCC2)c(OC)c1 [Buflomedil hydrochloride]
glomerular separation [1]: 1.14 ± 0.33
glomerular width [2]: 1.08 ± 0.06
fraction of imaged embryos annotated as normal kidney [3]: 0.917
pronephric angle neck segment [4]: 1.01 ± 0.053

CCCC1C(=O)N2C(N(C)C)=Nc3ccc(C)cc3N2C1=O (stereo not given) [Azapropazone]
glomerular separation [1]: 1.16 ± 0.34
glomerular width [2]: 0.984 ± 0.022
fraction of imaged embryos annotated as normal kidney [3]: 0.917
pronephric angle neck segment [4]: 1.018 ± 0.0029

CC[C@H]1OC(=O)[C@H](C)[C@@H](O[C@H]2C[C@@](C)(OC)[C@@H](O)[C@H](C)O2)[C@H](C)[C@@H](O[C@@H]2O[C@H](C)C[C@H](N(C)C)[C@H]2O)[C@](C)(OC)C[C@@H](C)C(=O)[C@H](C)[C@@H](O)[C@]1(C)O [Clarithromycin]
glomerular separation [1]: 0.802 ± 0.28
glomerular width [2]: 0.909 ± 0.043
fraction of imaged embryos annotated as normal kidney [3]: 1
pronephric angle neck segment [4]: 1.06 ± 0.039

CC(CCc1ccc(O)cc1)NCCc1ccc(O)c(O)c1 (stereo not given) [Dobutamine hydrochloride]
glomerular separation [1]: 0.82 ± 0.23
glomerular width [2]: 0.999 ± 0.032
fraction of imaged embryos annotated as normal kidney [3]: 1
pronephric angle neck segment [4]: 0.997 ± 0.078

CC(C)Oc1ccc2c(=O)c(-c3ccccc3)coc2c1 [Ipriflavone]
glomerular separation [1]: 0.901 ± 0.33
glomerular width [2]: 0.918 ± 0.049
fraction of imaged embryos annotated as normal kidney [3]: 0.833
pronephric angle neck segment [4]: 1.06 ± 0.028

OCCOCCN1CCN(C(c2ccccc2)c2ccc(Cl)cc2)CC1 (stereo not given) [Hydroxyzine dihydrochloride]
glomerular separation [1]: 0.754 ± 0.2
glomerular width [2]: 1.02 ± 0.013
fraction of imaged embryos annotated as normal kidney [3]: 1
pronephric angle neck segment [4]: 0.964 ± 0.048

C[C@]12CC[C@@H]3c4ccc(O)cc4C[C@@H](CCCCCCCCC[S+]([O-])CCCC(F)(F)C(F)(F)F)[C@H]3[C@@H]1CC[C@@H]2O (stereo not given in full) [Fulvestrant]
glomerular separation [1]: 1.22 ± 0.45
glomerular width [2]: 0.963 ± 0.037
fraction of imaged embryos annotated as normal kidney [3]: 0.833
pronephric angle neck segment [4]: 0.874 ± 0.065

O=C(O)c1cc(-c2ccc(F)cc2F)ccc1O [Diflunisal]
glomerular separation [1]: 4.51 ± 2.5
glomerular width [2]: 0.881 ± 0.022
fraction of imaged embryos annotated as normal kidney [3]: 0.0833
pronephric angle neck segment [4]: 1.69 ± 0.17

O=c1[nH]c(=O)n([C@H]2C[C@H](O)[C@@H](CO)O2)cc1C(F)(F)F [Trifluridine]
glomerular separation [1]: 0.965 ± 0.28
glomerular width [2]: 0.9839 ± 0.0047
fraction of imaged embryos annotated as normal kidney [3]: 0.917
pronephric angle neck segment [4]: 0.99 ± 0.013

CCOC(=O)c1ccc(N)cc1 [Benzocaine]
glomerular separation [1]: 1.45 ± 0.34
glomerular width [2]: 0.901 ± 0.021
fraction of imaged embryos annotated as normal kidney [3]: 0.833
pronephric angle neck segment [4]: 1.02 ± 0.016

Nc1ccc(S(=O)(=O)Nc2nccs2)cc1 [Sulfathiazole]
glomerular separation [1]: 0.931 ± 0.36
glomerular width [2]: 0.936 ± 0.027
fraction of imaged embryos annotated as normal kidney [3]: 0.917
pronephric angle neck segment [4]: 0.957 ± 0.019

O=C(OCC(O)CO)c1ccccc1Nc1ccnc2cc(Cl)ccc12 (stereo not given) [Glafenine hydrochloride]
glomerular separation [1]: 1.05 ± 0.26
glomerular width [2]: 1.02 ± 0.04
fraction of imaged embryos annotated as normal kidney [3]: 0.833
pronephric angle neck segment [4]: 1.02 ± 0.017

CN(C)CCCN1c2ccccc2CCc2ccc(Cl)cc21 [Clomipramine hydrochloride]
glomerular separation [1]: 1.18 ± 0.38
glomerular width [2]: 0.947 ± 0.035
fraction of imaged embryos annotated as normal kidney [3]: 0.667
pronephric angle neck segment [4]: 1.06 ± 0.014

C=C(CC)C(=O)c1ccc(OCC(=O)O)c(Cl)c1Cl [Ethacrynic acid]
glomerular separation [1]: 1.05 ± 0.28
glomerular width [2]: 1.02 ± 0.0053
fraction of imaged embryos annotated as normal kidney [3]: 0.75
pronephric angle neck segment [4]: 0.9182 ± 0.0012

Cc1nccn1CC1CCc2c(c3ccccc3n2C)C1=O (stereo not given) [Ondansetron Hydrochloride]
glomerular separation [1]: 1.05 ± 0.35
glomerular width [2]: 1.011 ± 0.01
fraction of imaged embryos annotated as normal kidney [3]: 0.833
pronephric angle neck segment [4]: 0.96132 ± 0.00094

CN1CCN(CCCN2c3ccccc3Sc3ccc(Cl)cc32)CC1 [Prochlorperazine dimaleate]
glomerular separation [1]: 1.05 ± 0.37
glomerular width [2]: 1.01 ± 0.033
fraction of imaged embryos annotated as normal kidney [3]: 0.833
pronephric angle neck segment [4]: 1.02 ± 0.027

Nc1ccn([C@@H]2CS[C@H](CO)O2)c(=O)n1 [Lamivudine]
glomerular separation [1]: 0.982 ± 0.27
glomerular width [2]: 0.984 ± 0.042
fraction of imaged embryos annotated as normal kidney [3]: 0.667
pronephric angle neck segment [4]: 0.987 ± 0.031

Cn1c(=O)c2c(ncn2C)n(C)c1=O [Caffeine]
glomerular separation [1]: 0.852 ± 0.19
glomerular width [2]: 0.921 ± 0.018
fraction of imaged embryos annotated as normal kidney [3]: 0.9
pronephric angle neck segment [4]: 1.05 ± 0.099

CC(C)c1c(C(=O)Nc2ccccc2)c(-c2ccccc2)c(-c2ccc(F)cc2)n1CC[C@@H](O)C[C@@H](O)CC(=O)O [Atorvastatin]
glomerular separation [1]: 3.42 ± 1.4
glomerular width [2]: 0.691 ± 0.032
fraction of imaged embryos annotated as normal kidney [3]: 0
pronephric angle neck segment [4]: 1.65 ± 0.047

CN(c1nccc(=O)[nH]1)C1CCN(c2nc3ccccc3n2Cc2ccc(F)cc2)CC1 [Mizolastine]
glomerular separation [1]: 1.05 ± 0.25
glomerular width [2]: 1.1 ± 0.017
fraction of imaged embryos annotated as normal kidney [3]: 0.917
pronephric angle neck segment [4]: 0.937 ± 0.015

O=C1c2ccccc2C(=O)C1c1ccccc1 [Phenindione]
glomerular separation [1]: 1.02 ± 0.37
glomerular width [2]: 1.07 ± 0.052
fraction of imaged embryos annotated as normal kidney [3]: 0.75
pronephric angle neck segment [4]: 0.919 ± 0.013

O=C(CCCN1CCC(O)(c2ccc(Cl)cc2)CC1)c1ccc(F)cc1 [Haloperidol]
glomerular separation [1]: 1.19 ± 0.53
glomerular width [2]: 0.918 ± 0.086
fraction of imaged embryos annotated as normal kidney [3]: 0.833
pronephric angle neck segment [4]: 0.974 ± 0.046

CO[C@@H]1[C@@H](OC(N)=O)[C@@H](O)[C@H](Oc2ccc3c(O)c(NC(=O)c4ccc(O)c(CC=C(C)C)c4)c(=O)oc3c2C)OC1(C)C [Novobiocin sodium salt]
glomerular separation [1]: 0.71 ± 0.24
glomerular width [2]: 1.06 ± 0.038
fraction of imaged embryos annotated as normal kidney [3]: 0.75
pronephric angle neck segment [4]: 0.9784 ± 0.0046

OC(CCN1CCCCC1)(c1ccccc1)c1ccccc1 [Pridinol methanesulfonate salt]
glomerular separation [1]: 0.797 ± 0.22
glomerular width [2]: 1.02 ± 0.06
fraction of imaged embryos annotated as normal kidney [3]: 1
pronephric angle neck segment [4]: 0.986 ± 0.089

CC(CN(C)C)CN1c2ccccc2Sc2ccccc21 (stereo not given) [Trimeprazine tartrate]
glomerular separation [1]: 0.739 ± 0.27
glomerular width [2]: 0.9878 ± 0.0068
fraction of imaged embryos annotated as normal kidney [3]: 0.833
pronephric angle neck segment [4]: 1.01 ± 0.0053
